Results on six molecules are retold here after PubChem BioAssay (EPA / NIEHS).

Holding throughout (conditions): mRNA level, 48 h; actives raise or lower the signal
Read-out in test [1]: ATP-citrate lyase (ACLY), ACLY (gene 47)
Put plainly: LTEA_HepaRG_ACLY: Life Technologies and Expression Analysis (LTEA) Assay for ATP-citrate lyase (ACLY) using HepaRG (AID 2283466). Summed up: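 Differentiated human HepaRG cells in serum-free induction medium exposed 48 h, in duplicate, to eight half-log concentrations from 100 uM top in 0.5% DMSO; ACLY mRNA measured by qRT-PCR, normalized to ACTB, GAPDH, POLR2A, fitted bidirectionally versus DMSO.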

Read-out in test [2]: Peroxisomal acyl-coenzyme A oxidase 1 (ACOX1) gene, ACOX1 (gene 51)
Put plainly: LTEA_HepaRG_ACOX1: Life Technologies and Expression Analysis (LTEA) Assay for Peroxisomal acyl-coenzyme A oxidase 1 (ACOX1) gene using HepaRG (AID 2283467). An outline of the steps:
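Differentiated human HepaRG cells were exposed in duplicate for 48 h in serum-free induction medium to eight half-log concentrations up to 100 uM in 0.5% DMSO. ACOX1 mRNA was then quantified by TaqMan qRT-PCR, normalized to ACTB, GAPDH and POLR2A.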

Read-out in test [3]: Alkaline Phosphatase, Placental (ALPP) gene, ALPP (gene 250)
Put plainly: LTEA_HepaRG_ALPP: Life Technologies and Expression Analysis (LTEA) Assay for Alkaline Phosphatase, Placental (ALPP) gene using HepaRG (AID 2283468). Summed up:
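Expression of ALPP was quantified by qRT-PCR against three housekeeping genes in human HepaRG cultures treated for 48 h with an eight-point concentration series up to 100 uM. Activity in either direction was fitted relative to 0.5% DMSO.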

Read-out in test [4]: Bcl-2 (BAD) gene, BAD (gene 572)
Put plainly: LTEA_HepaRG_BAD: Life Technologies and Expression Analysis (LTEA) Assay for Bcl-2 (BAD) gene using HepaRG (AID 2283469). An outline of the steps:
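Differentiated human HepaRG cells in serum-free induction medium were exposed in duplicate for 48 h to eight concentrations (top 100 uM, half-log steps, 0.5% DMSO). BAD mRNA was quantified by qRT-PCR normalised to ACTB, GAPDH and POLR2A, with bidirectional fitting versus DMSO.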

Read-out in test [5]: Bcl-2 (BAX) gene, BAX (gene 581)
Put plainly: LTEA_HepaRG_BAX: Life Technologies and Expression Analysis (LTEA) Assay for Bcl-2 (BAX) gene using HepaRG (AID 2283470). An outline of the steps:
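HepaRG (human liver), 48 h exposure, duplicate wells. 8-pt curve, half-log from 100 uM, 0.5% DMSO. BAX transcript by TaqMan qRT-PCR; ACTB/GAPDH/POLR2A normalization; gain or loss vs DMSO baseline.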

Read-out in test [6]: adenosine kinase (ADK) gene, ADK (gene 132)
Put plainly: LTEA_HepaRG_ADK: Life Technologies and Expression Analysis (LTEA) Assay for adenosine kinase (ADK) gene using HepaRG (AID 2283471). An outline of the steps: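 Differentiated HepaRG cells dosed 48 h in serum-free induction medium, 0.5% DMSO vehicle, eight half-log concentrations from 100 uM, in duplicate. ADK mRNA by TaqMan qRT-PCR normalised to ACTB, GAPDH, POLR2A; bidirectional fit versus DMSO.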

Read-out in test [7]: Alpha-fetoprotein (AFP) gene, AFP (gene 174)
Put plainly: LTEA_HepaRG_AFP: Life Technologies and Expression Analysis (LTEA) Assay for Alpha-fetoprotein (AFP) gene using HepaRG (AID 2283472). An outline of the steps:
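HepaRG, single lot; 48 h post-plating -> serum-free induction medium; cpd 8-pt, 100 uM top, half-log, 0.5% DMSO, duplicate, 48 h. RNA -> qRT-PCR AFP, norm ACTB/GAPDH/POLR2A. Bidirectional fit vs DMSO.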

Read-out in test [8]: BCL2L11 (gene 10018)
Put plainly: LTEA_HepaRG_BCL2L11: Life Technologies and Expression Analysis (LTEA) Assay for Bcl-2 (BCL2L11) gene using HepaRG (AID 2283473). Summed up:
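Cells were plated, cultured 48 h, switched to serum-free induction medium, then dosed in duplicate for 48 h at eight half-log concentrations up to 100 uM. Lysates underwent RNA isolation and TaqMan qRT-PCR; gain or loss versus DMSO was fitted.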

Read-out in test [9]: Apolipoprotein A-V (APOA5) gene, APOA5 (gene 116519)
Put plainly: LTEA_HepaRG_APOA5: Life Technologies and Expression Analysis (LTEA) Assay for Apolipoprotein A-V (APOA5) gene using HepaRG (AID 2283474). An outline of the steps:
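Human liver HepaRG cells are treated 48 h with test chemicals (100 uM top, half-log dilutions, 0.5% DMSO). APOA5 mRNA induction or loss is measured by qRT-PCR relative to vehicle.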

Read-out in test [10]: Apoptosis regulator Bcl-2 (Homo sapiens) (UniProt P10415)
Put plainly: LTEA_HepaRG_BCL2: Life Technologies and Expression Analysis (LTEA) Assay for Bcl-2 gene using HepaRG (AID 2283475). An outline of the steps:
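HepaRG, plated 48 h then switched to serum-free induction medium; dosed 48 h, 8 conc. (max 100 uM, half-log steps), duplicate, 0.5% DMSO. Lysis in RLT, RNA isolated, TaqMan qRT-PCR for BCL2; ACTB/GAPDH/POLR2A normalisation; bidirectional fit vs DMSO.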

Read-out in test [11]: Bcl-2 (BID) gene, BID (gene 637)
Put plainly: LTEA_HepaRG_BID: Life Technologies and Expression Analysis (LTEA) Assay for Bcl-2 (BID) gene using HepaRG (AID 2283476). Summed up:
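Transcript levels of BID, measured by qRT-PCR and normalized to three housekeeping genes, were fitted bidirectionally against DMSO controls. Cells were HepaRG, dosed 48 h at up to 100 uM.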

Read-out in test [12]: Caspase-3 (Homo sapiens) (UniProt P42574)
Put plainly: LTEA_HepaRG_CASP3: Life Technologies and Expression Analysis (LTEA) Assay for cysteine-aspartic acid protease (CASP3) using HepaRG (AID 2283477). An outline of the steps:
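In HepaRG liver cells dosed for 48 h at up to 100 uM (eight-point, duplicate), CASP3 expression changes are scored by qRT-PCR. Activity is fitted in both directions with 0.5% DMSO as baseline.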

Read-out in test [13]: Cytochrome P450 (CYP24A1), CYP24A1 (gene 1591)
Put plainly: LTEA_HepaRG_CYP24A1: Life Technologies and Expression Analysis (LTEA) Assay for Cytochrome P450 (CYP24A1) using HepaRG (AID 2283478). An outline of the steps:
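Human liver HepaRG cultures receive each chemical for 48 h across an eight-point half-log series topping at 100 uM in 0.5% DMSO. Induction or suppression of CYP24A1 mRNA is scored relative to vehicle after housekeeping-gene normalization.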

Read-out in test [14]: Cytochrome P450 (CYP1A2), CYP1A2 (gene 1544)
Put plainly: LTEA_HepaRG_CYP1A2: Life Technologies and Expression Analysis (LTEA) Assay for Cytochrome P450 (CYP1A2) using HepaRG (AID 2283479). An outline of the steps:
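Assesses CYP1A2 mRNA in human HepaRG liver cells after 48 h chemical exposure at up to 100 uM. Values come from qRT-PCR with bidirectional curve fitting relative to DMSO.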

Read-out in test [15]: cysteine-aspartic acid protease (CASP8), CASP8 (gene 841)
Put plainly: LTEA_HepaRG_CASP8: Life Technologies and Expression Analysis (LTEA) Assay for cysteine-aspartic acid protease (CASP8) using HepaRG (AID 2283480). Summed up: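 Differentiated human HepaRG cells, plated 48 h then switched to serum-free induction medium, were exposed in duplicate for 48 h to 8 half-log concentrations up to 100 uM in 0.5% DMSO. CASP8 mRNA was quantified by qRT-PCR, normalized to ACTB/GAPDH/POLR2A.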

Read-out in test [16]: Cytochrome P450 (CYP2B6), CYP2B6 (gene 1555)
Put plainly: LTEA_HepaRG_CYP2B6: Life Technologies and Expression Analysis (LTEA) Assay for Cytochrome P450 (CYP2B6) using HepaRG (AID 2283481). An outline of the steps:
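Using 48 h treatment of HepaRG cells in serum-free induction medium, concentrations spanned half-log steps from 100 uM in 0.5% DMSO vehicle. CYP2B6 mRNA induction or loss is scored by qRT-PCR against DMSO.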

Read-out in test [17]: Cytochrome P450 2C19 (Homo sapiens) (UniProt P33261)
Put plainly: LTEA_HepaRG_CYP2C19: Life Technologies and Expression Analysis (LTEA) Assay for CYP2C19 using HepaRG (AID 2283482). Summed up: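 Human HepaRG liver cells received test chemicals for 48 h (highest 100 uM, half-log dilutions in 0.5% DMSO). CYP2C19 mRNA induction or loss is read by multiplexed qRT-PCR and fitted in both directions versus vehicle.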

Read-out in test [18]: CYP2C8 (gene 1558)
Put plainly: LTEA_HepaRG_CYP2C8: Life Technologies and Expression Analysis (LTEA) Assay for CYP2C8 using HepaRG (AID 2283483). An outline of the steps:
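Differentiated human HepaRG cells were exposed for 48 h in serum-free induction medium to eight half-log concentrations up to 100 uM in 0.5% DMSO, in duplicate. CYP2C8 mRNA was measured by TaqMan qRT-PCR, normalized to ACTB, GAPDH and POLR2A, and fitted bidirectionally against DMSO.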

Read-out in test [19]: CYP2C9 (gene 1559)
Put plainly: LTEA_HepaRG_CYP2C9: Life Technologies and Expression Analysis (LTEA) Assay for CYP2C9 using HepaRG (AID 2283484). Summed up:
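Differentiated human HepaRG cells were exposed 48 h in serum-free induction medium to eight half-log concentrations up to 100 uM in 0.5% DMSO. CYP2C9 mRNA was measured by qRT-PCR, normalized to ACTB, GAPDH and POLR2A, and fitted bidirectionally against DMSO.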

Read-out in test [20]: CYP2E1 (gene 1571)
Put plainly: LTEA_HepaRG_CYP2E1: Life Technologies and Expression Analysis (LTEA) Assay for CYP2E1 using HepaRG (AID 2283485). Summed up: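 Human liver line HepaRG, plated 48 h, then serum-free induction medium + chemical x 48 h; 8-pt CRC from 100 uM, half-log, 0.5% DMSO, n=2. Readout: CYP2E1 mRNA qRT-PCR vs ACTB/GAPDH/POLR2A; bidirectional fit vs DMSO.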

As usually defined, the AC50 is the concentration at which the activity in the assay is half-maximal.

Calls of active or inactive are those of the source. How the source made its calls: active means hit-call score of the fitted dose curve at least 0.9, where 1 is the maximum; inactive means score below 0.9.

Sequence of Apoptosis regulator Bcl-2 (Homo sapiens) (P10415 whole entry, looked up): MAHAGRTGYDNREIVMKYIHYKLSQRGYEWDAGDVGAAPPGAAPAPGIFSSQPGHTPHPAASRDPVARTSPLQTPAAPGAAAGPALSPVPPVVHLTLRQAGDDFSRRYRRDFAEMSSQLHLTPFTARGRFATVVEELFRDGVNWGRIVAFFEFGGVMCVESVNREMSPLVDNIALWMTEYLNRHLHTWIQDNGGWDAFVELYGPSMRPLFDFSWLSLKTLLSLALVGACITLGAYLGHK
Sequence of Cytochrome P450 2C19 (Homo sapiens) (P33261 whole entry, looked up): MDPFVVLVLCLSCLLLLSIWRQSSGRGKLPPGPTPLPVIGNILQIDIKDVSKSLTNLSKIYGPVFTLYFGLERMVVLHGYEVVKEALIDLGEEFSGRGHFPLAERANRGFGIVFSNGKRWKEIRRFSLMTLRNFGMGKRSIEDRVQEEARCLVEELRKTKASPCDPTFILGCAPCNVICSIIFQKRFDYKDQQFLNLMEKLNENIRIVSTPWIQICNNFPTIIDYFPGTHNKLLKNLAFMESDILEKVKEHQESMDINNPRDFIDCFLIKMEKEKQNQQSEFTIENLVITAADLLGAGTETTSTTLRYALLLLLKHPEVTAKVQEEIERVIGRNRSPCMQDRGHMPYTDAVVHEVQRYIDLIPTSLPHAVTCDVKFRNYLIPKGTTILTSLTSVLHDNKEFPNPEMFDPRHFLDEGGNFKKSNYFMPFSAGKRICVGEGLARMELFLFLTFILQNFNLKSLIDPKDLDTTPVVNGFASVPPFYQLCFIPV
Sequence of Caspase-3 (Homo sapiens) (P42574 whole entry, looked up): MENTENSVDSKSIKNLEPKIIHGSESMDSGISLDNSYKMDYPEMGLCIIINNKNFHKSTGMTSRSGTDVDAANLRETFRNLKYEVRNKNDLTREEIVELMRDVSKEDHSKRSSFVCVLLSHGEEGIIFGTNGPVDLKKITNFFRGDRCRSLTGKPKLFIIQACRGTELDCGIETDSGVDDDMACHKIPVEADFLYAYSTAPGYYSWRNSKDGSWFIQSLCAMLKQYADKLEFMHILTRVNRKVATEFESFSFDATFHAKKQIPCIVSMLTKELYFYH

As for `ClC1=C(Cl)[C@]2(Cl)[C@@H]3[C@H]4C[C@H]([C@@H]5O[C@H]45)[C@@H]3[C@@]1(Cl)C2(Cl)Cl`, the outcome in [1], in test [2], in test [3], in test [4], in [5] and in test [6] was inactive. The outcome in test [8], in test [11], in test [12], in test [13], in test [14] and in test [15] was inactive. Besides, the call in [18] and in test [19] was inactive. For the same molecule, the AC50 in test [7] is 31.1 µM (active); in test [9], 50 µM (active); in test [10], 9.92 µM (active); in [16], 1.01 µM (active); in test [17], 2.63 µM (active); in test [20], 22.6 µM (active).
As for `Cc1ccccc1[N+](=O)[O-]`, the result in test [1], in [2], in test [3], in test [4], in test [5] and in [6] was inactive. Also, the outcome in [7], in [8], in test [9], in test [10], in test [11] and in test [12] was inactive. The result in test [13], in test [14], in test [15], in test [17], in test [18] and in test [20] was inactive. In addition, the AC50 in test [16] was 13.9 µM (active).
As for `COc1ccc(O)c(C(C)(C)C)c1`, the result in [1], in [2], in test [3], in test [4], in test [5] and in test [6] was inactive. Besides, the call in [7], in [8], in test [9], in test [10], in test [11] and in test [12] was inactive. Moreover, the result in test [13], in test [14], in test [15], in test [16], in test [17] and in test [18] was inactive. Besides, the molecule was classed as inactive in [20].
In the case of `CCNc1nc(NC(C)C)nc(SC)n1`, the result in test [1], in [2], in test [4], in test [5], in [6] and in [8] was inactive. Further, the call in test [9], in test [10], in test [11], in [12], in test [13] and in test [14] was inactive. For the same molecule, the outcome in test [15], in test [18] and in test [19] was inactive. For the same molecule, the AC50 was 17.9 µM (active) in [3]; 50 µM (active) in test [7]; 1.11 µM (active) in test [16]; 2.45 µM (active) in test [17]; 29.1 µM (active) in test [20].
In the case of `COS(=O)(=O)OC`, the molecule was classed as inactive in [1], in test [2], in test [3], in [4], in [5] and in test [6]. Besides, the molecule was called inactive in test [7], in [8], in [9], in [10], in test [11] and in test [12]. Besides, the molecule was called inactive in [13], in test [15], in test [16], in test [17], in [18] and in [19]. Further, the outcome in test [20] was inactive. The AC50 in [14] is 31 µM (active).
As to `Cc1ccccc1CO[C@@H]1C[C@@]2(C(C)C)CC[C@]1(C)O2`, the result in test [1], in test [2], in test [3], in [4], in test [5] and in test [6] was inactive. The molecule was called inactive in test [7], in test [8], in test [9], in test [10], in test [11] and in test [12]. In addition, the molecule was called inactive in test [13], in test [15] and in [19]. The AC50 in [14] was 76.3 µM (active); in [16], 15.9 µM (active); in test [17], 32.5 µM (active); in test [18], 50 µM (active); in test [20] it was 50 µM (active).
